# Screening data (PubChem BioAssay)
# TTR transcr act: TTR transcription activation, primary screen | SH-SY5Y TTR promoter Gaussia luciferase, luminescence; 100% = recombinant luciferase protein wells | activation, % at 16.7 µM | 92,000 compounds, 1.3% hits | AID 1117267;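 active = activation above the mean of all tested compounds plus 3 SD, cut at about 9.5% in these data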;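 note: cells exposed to compounds for one day before reading; 0% = median of all test compound wells on the plate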
# HuH7 TTR inh: HuH7 TTR transcription inhibition, counter-screen; shares compounds with TTR transcr act; inhibition, % at 16.7 µM; HuH7 TTR promoter-Gaussia luciferase reporter, luminescence; 1,100 compounds, 4% hits;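 active = average inhibition above the solvent-only control wells' mean plus 3 SD, cut at about 15% in these data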;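 note: 0% = cells with DMSO only and 100% = cells with inhibitor control FD; inhibitors lower well luminescence so higher value means more inhibition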
# TTR act confirm: human TTR transcription activation, confirmation; shares compounds with TTR transcr act; SHSY5Y TTR promoter Gaussia luciferase, luminescence; 100% = purified Lucia enzyme wells, no cells; activation, % at 16.7 µM; 1,100 tested, under 10 active;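 active = mean activation above a set limit taken from the earlier primary screen, cut at about 11% in these data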;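 note: 0% = DMSO-treated cells and 100% = recombinant Lucia luciferase without cells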
# * marks the source's active call; other numbers are inactive results. Only a selection was taken, and hits are over-represented in it overall.
SMILES,TTR transcr act,others
CCS(=O)(=O)N1CCN(c2c(Cl)cccc2[N+](=O)[O-])CC1,0.1,
COc1ccccc1NC(=O)CCc1nc(-c2cccs2)no1,3.5,
C=CCC[C@@H](Cc1ccc(F)cc1)C(=O)OC[C@@H](Cc1ccccc1)NC(=O)[C@H](CC=C)CC(=O)NCCO,-1.3,
Cc1ccc(/C(N)=N/OC(=O)C23CC4CC(CC(C4)C2)C3)cc1,-0.3,
COc1cc2c(=O)n(CC3CCCO3)c(=O)n(CC(=O)Nc3cccc(Cl)c3)c2cc1OC (stereo not drawn),10.4*,HuH7 TTR inh=-27.5;TTR act confirm=-0.4
Nc1ccc(Br)cc1C(=O)O,1.6,
Cc1cc(N2CCN(C(=O)c3ccco3)CC2)n2ncc(-c3ccccc3)c2n1,-0.4,
COc1ccccc1-c1cn(-c2ccccc2)c(=S)[nH]1,0.0,
COc1ccc(S(=O)(=O)N2CCCOC2CNC(=O)C(=O)NCc2ccccn2)cc1 (stereo not drawn),24.1*,HuH7 TTR inh=-10.0;TTR act confirm=-0.7
Brc1ccc(-c2c(-c3ccsc3)sc3ccccc23)cn1,-1.5,
CC(=O)Nc1ccc(OCC(O)CN2C(C)(C)CC(O)CC2(C)C)cc1 (stereo not drawn),1.3,
COc1ccc(NC(=O)CCCc2ccc(OC)c(C)c2)cc1,1.6,
CC(C)(C)OC(=O)CNC(=O)c1nc[nH]c1C(=O)N1CCN(c2ccccc2)CC1,3.1,
CCN(CC(=O)Nc1c(F)cccc1F)C(=O)c1c(-c2ccccc2Cl)noc1C,-0.6,
COc1ccccc1C(=O)NCCC(=O)NCc1cccnc1,-1.2,
Nc1cc(C(=O)OCC(=O)NNC(=O)c2ccccc2F)ccc1Cl,3.5,
Cc1cccc(N2O[C@H]3C=C[C@@H]2C3)n1,-0.8,
CCOC(=O)C(C(=O)OCC)N(C#N)c1nc(OC)nc(N(C)C)n1,2.5,
O=C(COC(=O)/C=C/c1ccc(F)cc1)NC1CCCC1,2.4,
COc1ccc(-c2nc(CS(=O)(=O)CC(=O)NCc3ccc4c(c3)OCO4)c(C)o2)cc1,2.6,
COCCN(C(=O)c1ccc(N(C)S(=O)(=O)c2ccc(C)cc2)cc1)c1c(N)n(CC(C)C)c(=O)[nH]c1=O,9.8*,HuH7 TTR inh=5.2;TTR act confirm=-0.2
COc1cccc(C(=O)Nc2nnc(Cc3ccc(OC)c(OC)c3)s2)c1,-0.8,
CN(C)S(=O)(=O)c1ccc(NC(=O)COc2ncnc3sccc23)cc1,-1.2,
COC(=O)CNC(=O)C1(C)C=CCN1C(=O)c1ccccc1 (stereo not drawn),4.5,
COc1cccc2cc(C(C)N(CCCN3CCOCC3)C(=S)Nc3cccc(C)c3)oc12 (stereo not drawn),-0.7,
SMILES,TTR transcr act,others
CCOC(=O)c1sc(N)nc1-c1ccccc1,0.5,
Cc1ccc(S(=O)(=O)N(C)C[C@H]2Oc3ccc(NC(=O)C4CCCCC4)cc3C(=O)N([C@H](C)CO)C[C@H]2C)cc1,-1.2,
CCCNc1nc2c(c(=O)n(C)c(=O)n2C)n1Cc1cccc(C)c1,1.6,
O=C(Oc1ccc2c3c(c(=O)oc2c1)CCCC3)c1ccco1,-1.1,
CCN(c1ccc(NC(=O)CSc2nnc3nc(C)cc(C)n23)cc1)C(C)C,0.9,
CC1CC1C(=O)OCC(=O)Nc1ccc(N=Nc2ccccc2)cc1 (stereo not drawn),-1.9,
CC1CN(C(=O)c2ccc(COc3ccccc3Br)o2)CC(C)O1 (stereo not drawn),68.7*,HuH7 TTR inh=-9.4;TTR act confirm=0.1
O=[N+]([O-])c1cccn2cc(-c3ccc(Br)cc3)nc12,10.9*,HuH7 TTR inh=5.8;TTR act confirm=-0.7
O=C(c1ccc(Cl)cc1)N1CCN=C1c1ccccc1,3.4,
CC1(NC(=O)c2ccccc2)CCN(CCc2cccs2)C1=O (stereo not drawn),2.8,
O=C(Cc1cccc(NC(=O)C2CCCN(C(=O)c3ccccc3)C2)c1)Nc1cccc(C(=O)N2CCCCC2)c1 (stereo not drawn),2.6,
Cc1nn(-c2ccccc2)c(Cl)c1C(=O)OC(C)C(=O)NC(=O)NC1CCCCC1 (stereo not drawn),-0.2,
Cn1cnc(Sc2ncnc3nc[nH]c23)c1[N+](=O)[O-],37.9*,HuH7 TTR inh=0.2;TTR act confirm=-0.5
CN(CC(=O)N1CCCCCC1)S(=O)(=O)c1ccc(Br)cc1,20.1*,HuH7 TTR inh=-18.1;TTR act confirm=-0.3
COc1ccc(C(OC(=O)c2ccco2)C(=O)NC(C)(C)C)cc1 (stereo not drawn),25.6*,HuH7 TTR inh=-1.9;TTR act confirm=-0.9
COc1ccc2c(C#CCCO)c(-c3ccc(S(C)(=O)=O)cc3)sc2c1,-2.6,
O=S(=O)(c1cc(Cl)ccc1Cl)N1CCC2(CC1)OCCO2,11.8*,HuH7 TTR inh=-5.6;TTR act confirm=-0.6
CN(CC(=O)N1CCCCC1)S(=O)(=O)c1ccc(Cl)cc1,-0.8,
CC(=O)c1ccc(NC(=O)CN2CCC(NC(=O)C3CCCCC3)CC2)cc1,3.9,
NC(=O)c1ccc(-n2nnnc2SCC(=O)Nc2ccc(N3CCOCC3)c(Cl)c2)cc1,0.8,
CC(=O)N1CCN(S(=O)(=O)c2ccc(Cl)cc2F)CC1,1.0,
Cc1ccc(-n2cccn2)c(CN2CCCC(C(=O)c3sccc3C)C2)c1 (stereo not drawn),-1.7,
Cc1ccc(NC(=O)c2ncn(CCCNCc3ccccc3)n2)cc1C,13.2*,HuH7 TTR inh=-10.5;TTR act confirm=0.5
CC(C)Oc1cccc(C(=O)N2CCCC2)c1,1.6,
C#CCOCCOCCOCCNc1nc(N2CCOCC2)nc(N2CCN(C(=O)[C@H](CCCCN)n3cc([C@@H](N)CO)nn3)CC2)n1,2.2,
SMILES,TTR transcr act,others
O=C(NCC1CCCO1)c1ccc2c(=O)n(Cc3ccc(Cl)cc3)c(=S)[nH]c2c1 (stereo not drawn),0.4,
CCN1C(=O)c2cccc3c(NC(=O)c4ccc(S(=O)(=O)N(C)C)cc4)ccc1c23,9.9*,HuH7 TTR inh=-12.5;TTR act confirm=1.7
CCOC(=O)c1cc(S(=O)(=O)NC2CCCCC2)cn1C,-0.8,
Cc1cc(C(=O)N/N=C/c2ccc(-c3cccc(Cl)c3)o2)n[nH]1,-2.1,
Cc1cc(NC(=O)CSc2n[nH]c(-c3cccs3)n2)no1,4.0,
Cc1cc(C)c(OCCNCc2ccccc2)c(C)c1,12.5*,HuH7 TTR inh=-10.8;TTR act confirm=0.6
O=C(CSc1oc(-c2cccs2)nc1S(=O)(=O)c1ccccc1)NC1CCCCC1,2.4,
O=C(CCNC(=O)c1ccc(Cl)cc1)NCc1ccccc1Cl,-0.6,
Cc1c(/C=N/NC(=O)c2sc3ccccc3c2Cl)cnn1C,2.0,
CNc1ccccc(-c2ccc3cc4c(cc3n2)OCO4)c1=O,-0.1,
O=[N+]([O-])c1ccc(-c2cn3c(n2)CCC3)cc1,4.8,
C[C@H](CO)N1C[C@H](C)[C@@H](CN(C)S(=O)(=O)c2ccccc2)OCc2cn(nn2)CCCC1=O,-1.5,
COC(=O)COc1ccc(S(=O)(=O)Nc2ccc3c(c2)OCO3)cc1Cl,0.2,
COc1ccc(CNCc2cccc(C)c2)cc1,0.0,
COc1cccc(-c2c(C#N)c(SC)nc3cc(C)nn23)c1,-0.6,
CCCc1cc(=O)[nH]c(SCCOc2ccc(OCC)cc2)n1,0.1,
O=C(Nc1c(C(=O)N2CCCCC2)cnn1-c1ccccc1)c1ccccc1,5.5,
COc1ccc(-c2sc3cc4c(cc3c2-c2ccc3c(c2)OCCO3)OCO4)cc1,-0.4,
CCCCC#Cc1ccc(C(=O)NNC(=O)Nc2ccccc2)o1,1.0,
Nc1ccc(Oc2cccc(Oc3ccc(N)cc3)c2)cc1,1.0,
O=C(COC(=O)c1ccccn1)NCCc1ccc(Cl)cc1,10.5*,HuH7 TTR inh=-8.4;TTR act confirm=0.3
CC(=O)Nc1nc(COc2ccccc2)cs1,-0.8,
O=C(N1CCOCC1)N(Cc1cccs1)C1CCCC1,2.3,
Cn1c(=O)c2cn(-c3ccc4c(c3)OCCO4)cc2n(C)c1=O,-1.1,
CN(C)CCCn1c(NCc2ccc3c(c2)OCO3)nc2ccccc21,10.0*,HuH7 TTR inh=-12.6;TTR act confirm=0.0
SMILES,TTR transcr act,others
COc1ccc(/C=N/NC(=O)c2cc(O)c(O)c(O)c2)cc1Cn1cc([N+](=O)[O-])cn1,0.9,
Cc1ccc(N(C(=O)Cc2cccs2)C(C(=O)NC2CCCC2)c2ccncc2)cc1 (stereo not drawn),-1.6,
O=C(CNC(=O)c1ccccc1F)NCCc1ccc(Cl)cc1Cl,2.8,
Cc1cccc(C)c1NC(=O)CNC(=O)C1CCCN(C(=O)c2ccc(Cl)cc2)C1 (stereo not drawn),26.2*,HuH7 TTR inh=-6.6;TTR act confirm=-0.9
COc1cccc(-c2csc(NC(=O)Nc3ccccc3)n2)c1,-4.6,
O=C(CCc1ccccc1)NCCCN1CCOCC1,0.8,
